Assay results from PubChem BioAssay (NCI).
Compounds without any hit were thinned out: in the full panel of roughly 79,000, 15% have a hit. Unmarked numbers belong to inactive results. The source made the active and inactive calls. Rule as the data show it: active = growth inhibition above about 70%; inactive = the rest.

Assays:
[1] = NCI Yeast Anticancer Drug Screen. Data for the rad50 strain (AID 155);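 also: 0% = growth of vehicle-only cultures of the same strain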; details: S. cerevisiae rad50 strain growth inhibition, hits give high values
Method in brief: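 Growth of the mutant yeast was measured after compound exposure and referenced to vehicle-treated cultures.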

[2] = NCI Yeast Anticancer Drug Screen. Data for the mec2-1 strain (AID 157); details: S. cerevisiae mec2-1 strain, hits give high values
Method in brief: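 Compounds were applied to mec2-1 yeast cells. Their growth was then compared with that of vehicle-treated cultures to give growth inhibition.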

[3] = NCI Yeast Anticancer Drug Screen. Data for the sgs1 mgt1 strain (AID 161);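 also: 0% = growth of cultures given vehicle only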; details: S. cerevisiae sgs1 mgt1 strain, hits give high values
Method in brief: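 Growth of a repair-deficient yeast mutant was monitored after compound treatment and expressed as inhibition relative to vehicle-treated cultures.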

[4] = NCI Yeast Anticancer Drug Screen. Data for the cln2 rad14 strain (AID 165);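 also: 0% = growth equal to vehicle treated cultures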; details: S. cerevisiae cln2 rad14 strain, hits give high values
Method in brief: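 Strain: cln2 rad14 yeast, altered in cell cycle control and DNA damage repair. Read-out: growth inhibition vs vehicle.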

[5] = NCI Yeast Anticancer Drug Screen. Data for the bub3 strain (AID 167); details: S. cerevisiae bub3 mutant strain, hits give high values
Method in brief: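 Whole-cell yeast assay. The mutant strain was incubated with compounds, and growth inhibition was determined by comparison with vehicle-treated cells.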

[6] = NCI Yeast Anticancer Drug Screen. Data for the mlh1 rad18 strain (AID 175); details: S. cerevisiae mlh1 rad18 strain growth inhibition, hits give high values
Method in brief: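 A repair-deficient yeast strain is exposed to test compound, and growth is scored relative to vehicle-treated controls.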

[7] = at 5.0 µM (retest, dose inferred, filed as 0.5)
[8] = at 50.0 µM (retest, dose inferred, filed as 5.0)

Row | SMILES | growth inhibition [1, 7] | growth inhibition [1, 8] | growth inhibition ([1]; at 50.0 µM) | growth inhibition [2, 7] | growth inhibition [2, 8] | growth inhibition ([2]; at 50.0 µM) | growth inhibition [3, 7] | growth inhibition [3, 8] | growth inhibition ([3]; at 50.0 µM) | growth inhibition [4, 7] | growth inhibition [4, 8] | growth inhibition ([4]; at 50.0 µM) | growth inhibition [5, 7] | growth inhibition [5, 8] | growth inhibition ([5]; at 50.0 µM) | growth inhibition [6, 7] | growth inhibition [6, 8] | growth inhibition ([6]; at 50.0 µM)
1 | Cc1ccc(OP(=O)(Oc2ccc(C)cc2)Oc2ccc(C)cc2)cc1.Cc1ccc(OP(=O)(Oc2ccc(C)cc2)Oc2ccc(C)cc2)cc1.Cc1ccc(OP(=O)(Oc2ccc(C)cc2)Oc2ccc(C)cc2)cc1.Cc1ccc(OP(=O)(Oc2ccc(C)cc2)Oc2cccc(C)c2)cc1.[Cd+2].[O-][Cl+3]([O-])([O-])O | 12% | 64% | 58.6% | 6% | 33% | 45% | 9% | 29% | 20% | -11% | 32% | 62.6% | 10% | 23% | 36.6% | 10% | 36% | 39.2%
2 | O=[N+]([O-])c1ccc(CS(=O)(=O)C(Cl)Cl)o1 | 10% | 79% (active) | 92% (active) | -1% | 52% | 59.5% | 3% | 79% (active) | 87.9% (active) | -6% | 68% | 78.8% (active) | -7% | 56% | 48.1% | 15% | 90% (active) | 95.6% (active)
3 | CCC[CH2][Sn]1([CH2]CCC)[O]CC(C)[O]1 (centres undefined) | 33% | 95% (active) | 86% (active) | 30% | 97% (active) | 90% (active) | 42% | 68% | 88.2% (active) | 34% | 64% | 87.2% (active) | 48% | 97% (active) | 88.3% (active) | 53% | 96% (active) | 86.7% (active)
4 | C1CCNCC1.O=C([CH-]C(=O)C(F)(F)F)c1ccc2c(c1)C(=O)c1ccccc1-2.O=C([CH-]C(=O)C(F)(F)F)c1ccc2c(c1)C(=O)c1ccccc1-2.O=C([CH-]C(=O)C(F)(F)F)c1ccc2c(c1)C(=O)c1ccccc1-2.O=C([CH-]C(=O)C(F)(F)F)c1ccc2c(c1)C(=O)c1ccccc1-2.[Eu+3] | 54% | 79% (active) | 70.3% (active) | 42% | 64% | 20.2% | 15% | 58% | 52.2% | – | – | – | 34% | 71% (active) | 52.2% | 40% | 69% | 49.1%
5 | COc1cc(C2c3cc4c(cc3[C@@H](Nc3ccc([N+](=O)[O-])cc3)C3COC(=O)[C@H]23)OCO4)cc(OC)c1O (some centres undefined) | 96% (active) | 96% (active) | 84.4% (active) | 97% (active) | 97% (active) | 91% (active) | 49% | 98% (active) | 87.7% (active) | – | – | – | 54% | 98% (active) | 87.2% (active) | 95% (active) | 96% (active) | 88.5% (active)
6 | CCC[CH2][Sn]([CH2]CCC)([O]C(=O)CCC(C)=O)[O]C(=O)CCC(C)=O | 73% (active) | 98% (active) | 87% (active) | 80% (active) | 99% (active) | 91.7% (active) | 79% (active) | 99% (active) | 89.7% (active) | 74% (active) | 99% (active) | 90.3% (active) | – | – | – | 81% (active) | 98% (active) | 91.7% (active)
7 | O=C([CH-]C(=O)c1ccccc1)c1ccccc1.O=C([CH-]C(=O)c1ccccc1)c1ccccc1.[La+3].[OH-].[OH3+] | 24% | 24% | 92% (active) | 23% | 23% | 93.5% (active) | 27% | 27% | 93.7% (active) | – | – | – | 37% | 37% | 91.2% (active) | 25% | 25% | 88.2% (active)
8 | CC12OOC(c3ccccc31)c1c2ccc2ccccc12 (centres undefined) | 62% | 98% (active) | 86% (active) | 94% (active) | 99% (active) | 93.5% (active) | – | – | – | 71% (active) | 99% (active) | 88.5% (active) | 97% (active) | 97% (active) | 90.5% (active) | 90% (active) | 97% (active) | 90.2% (active)
9 | CC1=CC2CC(C)=C(CC[C@]3(C)CC[C@H]([C@@H](C)C(=O)O)OO3)C(C)(C)C2CC1 (some centres undefined) | 41% | 98% (active) | 91.7% (active) | 59% | 99% (active) | 93.8% (active) | – | – | – | 41% | 98% (active) | 91.2% (active) | 52% | 98% (active) | 92.2% (active) | 60% | 98% (active) | 91.4% (active)
